The record followed here is PubChem BioAssay (NCATS).

Inconclusive results are not listed. Unmarked numbers belong to inactive results. The source made the active and inactive calls. Calls come from the whole dose curve; as a rule, active = well fitted inhibition curve with a large enough effect; inconclusive = small, poorly fitted or top-dose-only effect; inactive = no such curve, though single readings can be large or run the other way.
Potency is the fitted concentration of half-maximal effect.

The assay can be described thus: qHTS to identify inhibitors of the type 1 interferon - major histocompatibility complex class I in skeletal muscle: primary screen against the NCATS Mechanism Interrogation Plate v5.0 (MIPE) Libary (AID 1347411).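 For activity change, negative = inhibition: plate controls were vehicle for no effect and reference inhibitor for full effect.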 Note: nearly all actives have a fitted effect of over 65% in size. The conditions noted are these: iHSKM cells + IFN-b, HiBiT-tagged MHC-I luminescence, 24 h; series mostly up to 45.8 µM; activity change, negative = inhibition: at the top concentration. The essentials: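 Seed engineered human myoblasts (HLA-B HiBit) in medium without dexamethasone containing 4 ng/ml IFN-beta; after 1 hr add compound titrations (top 46 uM final). Incubate 24 hrs at 37 C, lyse 10 min with HiBiT reagent, read luminescence.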
Consider `O=C(NCCS(=O)(=O)c1ccc(C(F)(F)F)cn1)c1ccc(Cl)cc1`, for which the “activity change, negative = inhibition” value is -2.81%.

For the compound `CC[C@@H]1C(=O)N(C)c2cnc(Nc3ccc(C(=O)NC4CCN(C)CC4)cc3OC)nc2N1C1CCCC1`, the Potency is 16.5 µM (active). On the same count and under the same terms, the same measure for `CC(C)(C)c1cnc(CSc2cnc(NC(=O)C3CCNCC3)s2)o1`: 0.262 µM (active); for `COc1cc2nccc(Oc3ccc(NC(=O)C4(C(=O)Nc5ccc(F)cc5)CC4)cc3)c2cc1OC`: 8.29 µM (active). On the same count and under the same terms, next, `Nc1ncnc2c1c(-c1cnc3[nH]ccc3c1)nn2C1CCCC1`: 0.829 µM (active); `Cc1nc2cnc3ccc(C#Cc4cccnc4)cc3c2n1-c1ccc(C(C)(C)C#N)cc1`: 14.7 µM (active).

As for `Cc1cc(Nc2cc(N3CCN(C)CC3)nc(Sc3ccc(NC(=O)C4CC4)cc3)n2)n[nH]1`, the “activity change, negative = inhibition” value is -22.9%. Turning to `COc1ccc2c(OCc3nnc4ccc(-c5ccccc5)nn34)ccnc2c1`, the “activity change, negative = inhibition” value is -21.7%.

As to `Cn1c2cc(S(C)=O)sc2c2cnn(Cc3cccc(N)c3)c(=O)c21` (stereo not drawn), the “activity change, negative = inhibition” value was -20.4%. `CN1CCN(c2cc(C(=O)Nc3ccc4c(c3)-c3c(c(C(N)=O)nn3-c3ccc(F)cc3)CC4)c(Cl)cn2)CC1`: the Potency was 18.6 µM (active).

For `CC(C)(C)c1cc(C(C)(C)C)c(NC(=O)c2c[nH]c3ccccc3c2=O)cc1O`, the Potency is 23.4 µM (active).

In the case of `COC(=O)c1ccc2c(C(=Nc3ccc(N(C)C(=O)CN4CCN(C)CC4)cc3)c3ccccc3)c(O)[nH]c2c1`, the Potency is 16.5 µM (active). `CNC(=O)c1ccc(-c2cnc3ncc(Cc4ccc5ncccc5c4)n3n2)cc1F`: the “activity change, negative = inhibition” value is 2.59%. Regarding `COc1ccc(F)c(F)c1C(=O)c1cnc(NC2CCN(S(C)(=O)=O)CC2)nc1N`, the Potency is 2.94 µM (active). Turning to `CC(C)c1ccc(Cn2ccc3c4c(N)nc(NC5CC5)nc4ccc32)cc1`, the Potency was 4.66 µM (active). With `CN(c1ncccc1CNc1nc(Nc2ccc3c(c2)CC(=O)N3)ncc1C(F)(F)F)S(C)(=O)=O`, the Potency is 4.66 µM (active). On to `COc1cccc(Nc2c(C(N)=O)cnc3c(C)cc(S(=O)(=O)c4cccc(C(=O)N(C)C)c4)cc23)c1`, for which the “activity change, negative = inhibition” value is 0.814%. In the case of `O=c1[nH]c(=O)n(C2CCCO2)cc1F` (stereo not drawn), the “activity change, negative = inhibition” value was 1.14%. On to `Fc1cc(-c2cccc3ncc(-c4cnn(C5CCNCC5)c4)nc23)cc(F)c1CN1CCOCC1`, for which the Potency is 11.7 µM (active).

As to `C[C@]12CC[C@H](O)CC1=CCC1C2CC[C@]2(C)C(n3cnc4ccccc43)=CCC12` (stereo partly drawn), the “activity change, negative = inhibition” value was -24.7%. As for `Nc1cccc(-c2cc3c(Oc4cccc(O)c4)ncnc3[nH]2)c1`, the Potency is 13.1 µM (active). The same measure, in the same setting: the same measure for `O=c1[nH]nc(Sc2ncc([N+](=O)[O-])s2)n1-c1ccc2c(c1)OCCO2`: 6.58 µM (active). With `Cc1cc(Nc2ncnc3ccc(-c4ccc(CNCCS(C)(=O)=O)o4)cc23)ccc1Oc1ccn2ncnc2c1`, the “activity change, negative = inhibition” value was -18.1%.

Regarding `NCC(=O)Nc1ccc(-n2nc(C(F)(F)F)cc2-c2ccc3c(ccc4ccccc43)c2)cc1`, the “activity change, negative = inhibition” value was -26.1%.

With `COC(=O)C1=C(C)NC(C)=C(C(=O)OCCN2CCN(C(c3ccccc3)c3ccccc3)CC2)C1c1cccc([N+](=O)[O-])c1` (stereo not drawn), the “activity change, negative = inhibition” value was -38.8%. With `COc1ccc(CC2SC(=O)NC2=O)cc1C(=O)NCc1ccc(C(F)(F)F)cc1` (stereo not drawn), the “activity change, negative = inhibition” value is 1.95%. As for `C[C@@H](Oc1cc(-n2cnc3ccc(CN4CCN(C)CC4)cc32)sc1C(N)=O)c1ccccc1C(F)(F)F`, the Potency is 20.8 µM (active). Same read-out and setting: the same measure for `O=C(NC1CCNCC1)c1[nH]ncc1NC(=O)c1c(Cl)cccc1Cl`: 0.262 µM (active); for `CC(=O)c1c(C)c2cnc(Nc3ccc(N4CCNCC4)cn3)nc2n(C2CCCC2)c1=O`: 14.7 µM (active). As for `CC1(C)CCC(c2ccc(Cl)cc2)=C(CN2CCN(c3ccc(C(=O)NS(=O)(=O)c4ccc(N[C@H](CCN5CCOCC5)CSc5ccccc5)c(S(=O)(=O)C(F)(F)F)c4)cc3)CC2)C1`, the “activity change, negative = inhibition” value was -28.2%. For `COC(=O)C[C@](O)(CCCC(C)(C)O)C(=O)O[C@@H]1C(OC)=C[C@]23CCCN2CCc2cc4c(cc2[C@H]13)OCO4`, the Potency is 0.093 µM (active). Take `COc1cccc(-c2ccc(NC(=O)C3=C(C(=O)O)CCC3)c(F)c2)c1`: the “activity change, negative = inhibition” value was -40.5%.

On to `NC(=O)c1c(OCc2c(F)cc(Br)cc2F)nsc1NC(=O)NCCCCN1CCCC1`, for which the Potency is 33 µM (active).
